Seven compounds from PubChem BioAssay (Tox21) can be followed below.

Assay [1] is described as follows: Nuclear factor erythroid 2-related factor 2/antioxidant responsive element (Nrf2/ARE) small molecule agonists: qHTS cell viability counter screen in human keratinocytes (AID 1919968; active means well fitted curve in the direction sought with a large enough effect in the repeat runs; an effect the other way counts as inactive or inconclusive; further: nearly all actives have a fitted effect of over 55% in size). A digest of the protocol: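 KeratinoSens cells (HaCaT keratinocytes stably carrying an ARE-luciferase reporter) were seeded at 1,500 cells/well and rested 5 h at 37 C/5% CO2. They were then exposed to compounds in DMSO for 23 h. Viability was read by CellTiter-Fluor fluorescence after 1 h.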

A short description of assay [2]: Nuclear factor erythroid 2-related factor 2/antioxidant responsive element (Nrf2/ARE) small molecule agonists: luciferase reporter gene qHTS assay in human keratinocytes (AID 1919969). Further: nearly all actives have a fitted effect of over 35% in size.
Assay [3] concerns the target Gonadotropin-releasing hormone receptor (Homo sapiens) (UniProt P30968). Description: Human gonadotropin-releasing hormone receptor (GnRHR) small molecule agonists, calcium flux assay in GnRHR-HEK293 cells (AID 1920063). Further: nearly all actives have a fitted effect of over 35% in size. In short, it runs like this: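 HEK293 cells stably expressing human GnRHR were plated 18 h at 37 °C, loaded with calcium dye 1 h at 37 °C, then given compound in agonist mode; fluorescence (Ex/Em 480/540) read kinetically for 3 min at 1 s intervals.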
A general note: Calcium assays in cells follow changes in intracellular calcium, usually with a dye or a luminescent sensor.

Assay [4] addresses KiSS-1 receptor (Homo sapiens) (UniProt Q969F8). Description: Human kisspeptin (KISS1R) small molecule agonists, calcium flux assay in KISS1R-HEK293 cells (AID 1920064; active means well fitted curve in the direction sought with a large enough effect in the repeat runs; an effect the other way counts as inactive or inconclusive). A digest of the protocol: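 HEK293 cells stably expressing human KISS1R were plated 18 h at 37 °C, loaded with calcium dye for 1 h at 37 °C, then given compound by pin tool. Fluorescence (Ex/Em 480/540) was read kinetically for 3 min.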

A short description of assay [5]: G protein-coupled receptor (GPCR) small molecule agonists, calcium flux assay: HEK293 wild type cell line counter screen (AID 1920065). In short, it runs like this:
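Cells were plated and cultured 18 h at 37 C/5% CO2, then loaded with calcium dye for 1 h at 37 C. Compounds in DMSO were pin-transferred in agonist mode, and fluorescence (Ex/Em 480/540) was read kinetically for 3 min at 1 s intervals.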

Assay [6] can be described thus: p53 small molecule agonists, cell-based qHTS assay with human liver microsomes (AID 1963577).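 Further: p53 response element beta-lactamase reporter cells with liver microsomes plus NADPH.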 A digest of the protocol:
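p53RE-bla cells; 5 h settle, 37 C/5% CO2; cpd + HLM 0.5 mg/mL + NADPH 0.5 mg/mL (final); 16 h 37 C; LiveBLAzer 2 h RT dark; fluorescence readout.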

Assay [7] can be described thus: p53 small molecule agonists, cell-based qHTS assay with rat liver microsomes (AID 1963578). A digest of the protocol:
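Rat liver microsome activation: microsomes 0.5 mg/mL, NADPH 0.5 mg/mL final; p53RE-bla cells, 16 h 37 C; LiveBLAzer readout, 2 h RT dark.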
(In general: Quantitative high-throughput screening tests each substance at several concentrations.)

Assay [8] is described as follows: p53 small molecule agonists, cell-based qHTS assay with human liver microsomes: qHTS cell viability counter screen (AID 1963579). Further: nearly all actives have a fitted effect of over 45% in size. A digest of the protocol: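 Luminescent CellTiter-Glo read-out, 30 min at room temperature, gauged cytotoxicity in p53RE-bla cells exposed 16 h at 37 C to DMSO-dissolved compounds with metabolic activation by human liver microsomes and NADPH, each 0.5 mg/mL final.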

The nature of assay [9]: p53 small molecule agonists, cell-based qHTS assay with rat liver microsomes: qHTS cell viability counter screen (AID 1963580). Further: nearly all actives have a fitted effect of over 45% in size. In short, it runs like this:
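Viability is assessed in parallel with the p53 reporter read: HCT-116 p53RE-bla cells receive compounds plus rat microsomes and NADPH (0.5 mg/mL final apiece), incubate 16 h at 37 C, and then CellTiter-Glo luminescence is recorded.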

The nature of assay [10]: p53 small molecule agonists, cell-based qHTS assay: qHTS cell viability counter screen (AID 1963581). Further: nearly all actives have a fitted effect of over 45% in size. In short, it runs like this:
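p53RE-bla HCT-116 cells were exposed to compounds for 16 h at 37 C; after the beta-lactamase FRET read in the same wells, CellTiter-Glo was added and luminescence (intracellular ATP) read after 30 min at room temperature.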

Assay [11] in a line: p53 small molecule agonists, cell-based qHTS assay (AID 1963582; active means well fitted activation curve with a large enough effect in the signal ratio in the repeat runs, not every such curve was filed as active; the % refers to the signal ratio; further: potency means the concentration at half of the fitted maximal effect). A digest of the protocol:
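p53RE-bla beta-lactamase reporter cells rested 5 h at 37 C/5% CO2, then received compounds in DMSO by pin transfer and were incubated 16 h at 37 C. LiveBLAzer B/G FRET substrate was loaded for 2 h at room temperature before fluorescence reading.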

Assay [12] concerns the target Muscarinic acetylcholine receptor M1 (Homo sapiens) (UniProt P11229). Description: Cholinergic receptor muscarinic 1 (CHRM1) small molecule antagonists, cell-based qHTS assay (AID 1963588). Further: nearly all actives have a fitted effect of over 40% in size. In short, it runs like this:
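CHRM1-CHO calcium-flux assay, antagonist mode. Cells were seeded 18 h, dye-loaded 1 h at 37 C and given compound for 5 min at RT, then acetylcholine was added at 50nM. FDSS fluorescence was read 3 min; 15 concentrations, three runs.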

The target is the same in assay [13]. Description: Cholinergic receptor muscarinic 1 (CHRM1) small molecule agonists, cell-based qHTS assay (AID 1963589). Further: nearly all actives have a fitted effect of over 35% in size. In short, it runs like this: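 CHO cells stably expressing human CHRM1, seeded 18 h at 37 C/5% CO2, dye-loaded 1 h at 37 C, then given compound in agonist mode; intracellular calcium fluorescence read kinetically at 1 s intervals. Fifteen concentrations, three independent runs.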

The nature of assay [14]: cAMP Responsive Elements (CRE) small molecule agonists, cell-based qHTS assay (AID 1963590). In short, it runs like this:
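CRE-bla HEK 293T cells in DMEM with 10% dialyzed FBS, NEAA, pyruvate and 25 mM HEPES were plated 18 h at 37 C/5% CO2, then exposed to compounds in DMSO for 3 h before LiveBLAzer B/G FRET substrate addition.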

Assay [15] is described as follows: cAMP Responsive Elements (CRE) small molecule antagonists, cell-based qHTS assay (AID 1963591; active means well fitted inhibition curve with a large enough effect in the signal ratio in the repeat runs, not every such curve was filed as active; the % refers to the signal ratio). In short, it runs like this:
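CRE-bla HEK293T cells were plated 18 h at 37 °C/5% CO2, pinned with compound in DMSO, then stimulated with NKH477 at 0.25 uM final for 3 h. LiveBLAzer B/G FRET substrate was added and plates incubated 2 h at room temperature.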

The target of assay [16] is Beta-2 adrenergic receptor (Homo sapiens) (UniProt P07550). Description: Adrenergic beta2 receptor (ADRB2) small molecule antagonists, cell-based qHTS assay (AID 1963592). Further: series mostly up to about 92 µM; nearly all actives have a fitted effect of over 50% in size. In short, it runs like this:
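Cells (CHO, stable ADRB2 overexpression) incubated 18-20hr at 37C; compounds added from DMSO; agonist mix (1nM isoproterenol, 100uM IBMX, 25uM Ro-20-1724) added; 0.5hr RT; d2-cAMP and anti-cAMP-cryptate added; 1hr RT; 665/615 nm read.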

Assay [17] shares this target. Description: Adrenergic beta2 receptor (ADRB2) small molecule agonists, cell-based qHTS assay (AID 1963593).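 Further: CHO cells stably overexpressing human ADRB2.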 A digest of the protocol:
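CHO cells stably over-expressing ADRB2 were plated overnight at 37C, then dosed with compounds plus a stimulation mix containing 100uM IBMX and 25uM Ro-20-1724 for 0.5hr at room temperature. cAMP was measured by HTRF competition, 1hr.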

Assay [18] addresses D(2) dopamine receptor (Homo sapiens) (UniProt P14416). Put plainly: Dopamine D2 receptor (DRD2) small molecule agonists, cell-based qHTS assay (AID 1963594). Further: nearly all actives have a fitted effect of over 35% in size. Further: potency means the concentration at half of the fitted maximal effect. In short, it runs like this:
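HEK293 cells stably expressing human DRD2, pre-treated with PDE inhibitor Ro20-1724 (0.1 mM final) and compound 10 min at room temperature, then stimulated with NKH477 (200nM […]) for 30 min. cAMP read by HTRF (665/620 nm).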

For assay [19] the target is unchanged. Description: Dopamine D2 receptor (DRD2) small molecule antagonists, cell-based qHTS assay (AID 1963595; active means well fitted inhibition curve with a large enough effect in the signal ratio in the repeat runs, with a control signal flat; the % refers to the signal ratio). In short, it runs like this: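 Readout: HTRF cAMP, cAMP-d2 competing with cellular cAMP for anti-cAMP cryptate, read after 1 h. Cells: DRD2-HEK293. Conditions: 0.1 mM Ro20-1724, 12 nM quinpirole, 200 nM NKH477, 30 min RT.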

A number with no mark means an inactive call. Inconclusive results are not listed. Calls of active or inactive are those of the source. Unless noted, the call rests on the fitted dose curve.
On the % scale 0 is the no-effect control and ±100 the full control effect.

Chain of KiSS-1 receptor (Homo sapiens) (Q969F8 whole entry, looked up): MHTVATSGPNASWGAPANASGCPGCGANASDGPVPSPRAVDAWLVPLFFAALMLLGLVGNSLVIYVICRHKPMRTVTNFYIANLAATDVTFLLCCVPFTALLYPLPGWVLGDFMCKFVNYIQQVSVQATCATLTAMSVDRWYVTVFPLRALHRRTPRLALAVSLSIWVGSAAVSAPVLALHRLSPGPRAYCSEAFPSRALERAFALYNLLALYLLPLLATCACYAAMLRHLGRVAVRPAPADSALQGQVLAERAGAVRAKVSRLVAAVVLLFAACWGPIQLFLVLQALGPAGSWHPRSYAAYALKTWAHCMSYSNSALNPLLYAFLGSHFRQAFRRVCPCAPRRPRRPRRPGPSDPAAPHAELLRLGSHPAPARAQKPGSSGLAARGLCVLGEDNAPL
Chain of Muscarinic acetylcholine receptor M1 (Homo sapiens) (P11229 whole entry, looked up): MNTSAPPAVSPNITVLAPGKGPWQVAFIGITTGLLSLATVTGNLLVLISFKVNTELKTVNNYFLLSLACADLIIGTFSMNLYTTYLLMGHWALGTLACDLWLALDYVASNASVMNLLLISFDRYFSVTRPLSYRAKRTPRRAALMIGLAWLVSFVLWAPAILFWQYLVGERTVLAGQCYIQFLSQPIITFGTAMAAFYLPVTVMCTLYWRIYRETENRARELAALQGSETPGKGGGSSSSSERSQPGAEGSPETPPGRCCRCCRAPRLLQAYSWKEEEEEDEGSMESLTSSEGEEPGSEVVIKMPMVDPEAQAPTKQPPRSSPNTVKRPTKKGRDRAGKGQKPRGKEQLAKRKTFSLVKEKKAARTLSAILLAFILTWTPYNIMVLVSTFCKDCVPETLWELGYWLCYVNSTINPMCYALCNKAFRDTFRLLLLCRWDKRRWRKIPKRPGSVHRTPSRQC
Chain of Gonadotropin-releasing hormone receptor (Homo sapiens) (P30968 whole entry, looked up): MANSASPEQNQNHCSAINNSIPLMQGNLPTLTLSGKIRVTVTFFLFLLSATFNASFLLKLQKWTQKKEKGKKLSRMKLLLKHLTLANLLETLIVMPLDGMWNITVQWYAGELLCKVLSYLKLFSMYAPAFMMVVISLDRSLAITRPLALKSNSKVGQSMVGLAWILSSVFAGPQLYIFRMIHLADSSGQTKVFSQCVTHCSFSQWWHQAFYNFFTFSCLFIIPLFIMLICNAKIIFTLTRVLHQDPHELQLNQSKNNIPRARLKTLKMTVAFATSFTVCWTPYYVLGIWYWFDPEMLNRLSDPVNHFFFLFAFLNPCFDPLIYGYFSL
Chain of Beta-2 adrenergic receptor (Homo sapiens) (P07550 whole entry, looked up): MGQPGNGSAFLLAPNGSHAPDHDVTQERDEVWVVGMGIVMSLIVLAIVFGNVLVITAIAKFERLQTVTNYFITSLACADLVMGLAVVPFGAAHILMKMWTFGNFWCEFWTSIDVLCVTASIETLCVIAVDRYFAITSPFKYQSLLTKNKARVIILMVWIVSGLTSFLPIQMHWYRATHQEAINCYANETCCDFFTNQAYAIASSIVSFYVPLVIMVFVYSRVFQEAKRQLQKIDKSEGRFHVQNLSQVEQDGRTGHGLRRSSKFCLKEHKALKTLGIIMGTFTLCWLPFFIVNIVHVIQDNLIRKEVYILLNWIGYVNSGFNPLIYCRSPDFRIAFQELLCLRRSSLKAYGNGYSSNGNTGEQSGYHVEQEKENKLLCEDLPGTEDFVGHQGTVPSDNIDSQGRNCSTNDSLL
Chain of D(2) dopamine receptor (Homo sapiens) (P14416 whole entry, looked up): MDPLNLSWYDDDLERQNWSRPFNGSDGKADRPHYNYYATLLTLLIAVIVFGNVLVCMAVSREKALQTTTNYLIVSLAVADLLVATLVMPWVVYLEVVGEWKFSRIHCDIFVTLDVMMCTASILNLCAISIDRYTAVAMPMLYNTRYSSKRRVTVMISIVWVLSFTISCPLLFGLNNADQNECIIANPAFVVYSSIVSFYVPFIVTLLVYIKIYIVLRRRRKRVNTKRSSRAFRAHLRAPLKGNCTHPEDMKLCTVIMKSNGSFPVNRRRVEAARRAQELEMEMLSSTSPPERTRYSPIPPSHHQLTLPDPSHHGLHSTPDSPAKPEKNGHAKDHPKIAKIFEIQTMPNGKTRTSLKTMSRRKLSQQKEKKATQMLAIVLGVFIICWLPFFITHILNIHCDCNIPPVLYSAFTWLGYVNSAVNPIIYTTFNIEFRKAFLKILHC

Turning to `CN(C)CCCSc1ccccc1NC(=O)/C=C/c1ccccc1`, the Potency result in [1], in assay [2], in assay [3], in assay [6], in assay [7] and in assay [8] was “inactive” throughout. The Potency result in [9], in assay [10], in [11], in assay [12], in assay [13] and in assay [14] was “inactive” each time. Further, the Potency result in [15], in [16], in [17] and in assay [18] was “inactive” each time. The outcome in [4] and in assay [5] was inactive.
For `CCCCCCCC/C=C\CCCCCCCCN`, the Potency entry in [1], in assay [2], in assay [3], in assay [6], in [7] and in [8] was “inactive” throughout. Besides, the Potency entry in assay [9], in [10], in assay [11], in assay [12], in assay [13] and in [14] was “inactive” each time. Also, the Potency result in assay [15], in assay [16] and in assay [18] was “inactive” in each case. Moreover, the result in [4] and in assay [5] was inactive.
Regarding `C[C@H]1O[C@@H](n2cc(F)c(=O)[nH]c2=O)[C@H](O)[C@@H]1O`, the Potency result in assay [1], in [2], in assay [3], in assay [6], in assay [7] and in [8] was “inactive” each time. For the same compound, the Potency entry in assay [9], in assay [10], in assay [14], in assay [15], in assay [16] and in assay [17] was “inactive” each time. Moreover, the Potency result in assay [18] and in [19] was “inactive” in each case. In addition, the outcome in assay [4] and in assay [5] was inactive. For the same compound, the Potency in assay [11] is 15.8 µM (active).
Regarding `CC(N)C12CC3CC(CC(C3)C1)C2` (centres undefined), the Potency result in assay [1], in assay [2], in assay [3], in [6], in assay [7] and in [8] was “inactive” each time. The Potency entry in [9], in assay [10], in [11], in [14], in [15] and in assay [16] was “inactive” each time. In addition, the Potency result in [17], in assay [18] and in [19] was “inactive” each time. The result in [4] and in [5] was inactive.
Consider `CCN[C@@H]1C[C@H](N)[C@@H](OC2OC(CN)=CCC2N)[C@H](O)[C@H]1O[C@H]1OC[C@](C)(O)[C@H](NC)[C@H]1O` (some centres undefined), for which the activity change, negative = cytotoxicity is -5.32% [at 0.349 µM] in [1], 1.03% [at 0.249 µM] in [8], -10.4% [at 0.249 µM] in [9] and -18.4% [at 0.249 µM] in assay [10]. Besides, the activity, positive = activation in assay [2] was 8.13% [at 0.349 µM]. Moreover, in assay [3], the activity change was -1.46% [at 0.217 µM, stronger effect = higher value]. The activation was -0.712% [at 0.29 µM] in [4]; 1.44% [at 0.217 µM] in [5]; 2.31% [at 0.249 µM] in assay [6]; -0.776% [at 0.249 µM] in [7]; 5.55% [at 0.249 µM] in [11]; -0.986% [at 0.349 µM] in assay [14]. Further, the values for the activation in assay [17] and in assay [18] were 7.07% [at 0.349 µM] and -8.99% [at 0.349 µM], respectively. Besides, the activity change, negative = inhibition in [15] is -9.29% [at 0.349 µM]; in [16], -0.979% [at 0.349 µM]; in assay [19] it was 14.9% [at 0.348 µM].
Regarding `Nc1nc2c(ncn2COC(CO)CO)c(=O)[nH]1`, the Potency entry in assay [1], in [2], in assay [3], in assay [6], in assay [7] and in assay [8] was “inactive” each time. For the same compound, the Potency entry in assay [9], in [10], in [11], in assay [14], in assay [15] and in assay [16] was “inactive” in each case. For the same compound, the Potency entry in assay [17] and in assay [19] was “inactive” throughout. Also, the result in assay [4] and in assay [5] was inactive. The Potency in assay [18] was 1.14 µM (active).
Take `Cc1ccc(N(CC2=NCCN2)c2cccc(O)c2)cc1`: the Potency result in assay [1], in assay [2], in assay [3], in [6], in assay [7] and in [8] was “inactive” in each case. Besides, the Potency entry in [9], in assay [10], in assay [11], in assay [14], in [15] and in [16] was “inactive” throughout. The Potency entry in [17] and in assay [18] was “inactive” in each case. In addition, the result in assay [4] and in assay [5] was inactive.
